Data as given in PubChem BioAssay AID1159580 (chemical genetic matrix, 2015).
The whole screen tested about 5,500 compounds, of which about 2,000 (36%) were called active. Not shown: some 18% with an inconclusive outcome. No stated cut-off is given here; in the data, active means normalized growth mostly below about 0.91 (no sharp cut-off); inconclusive means no clear call, values can overlap the other calls; inactive means mostly above about 0.92. The list shows a part of the results.

Assay: chemical genetic growth profiling, strain panel (AID 1159580);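 further: tested at 20 µM; growth read once vehicle control cultures reached saturation at 30 °C; 1 = growth at the plate median or of vehicle wells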
Conditions: S. cerevisiae deletion strains, growth OD
[1] = locus YDL101C, strain DUN1, stronger effect = lower value
[2] = locus YHR030C, strain SLT2, stronger effect = lower value
[3] = locus YJL095W, strain BCK1, stronger effect = lower value
[4] = locus YOR061W, strain CKA2, stronger effect = lower value

Measured: normalized growth

CC(C)(C)C1=NN(c2nc3ccc(Cl)cc3s2)C(=O)C1
inactive: locus YDR226W, strain ADK1, stronger effect = lower value 0.898
active: locus YAR019C, strain CDC15, stronger effect = lower value 0.484 | locus YBL105C, strain PKC1, stronger effect = lower value 0.0905 | locus YBR135W, strain CKS1, stronger effect = lower value 0.0897 | locus YBR136W, strain MEC1, stronger effect = lower value 0.102 | locus YBR160W, strain CDC28, stronger effect = lower value 0.111 | locus YDL017W, strain CDC7, stronger effect = lower value 0.0926 | locus YDL028C, strain MPS1, stronger effect = lower value 0.105 | [1] 0.496 | locus YDL108W, strain KIN28, stronger effect = lower value 0.516 | locus YDL132W, strain cdc53, stronger effect = lower value 0.436 | locus YDL214C, strain PRR2, stronger effect = lower value 0.104 | locus YDR052C, strain DBF4, stronger effect = lower value 0.116 | locus YDR054C, strain cdc34, stronger effect = lower value 0.225 | locus YDR477W, strain SNF1, stronger effect = lower value 0.11 | locus YER123W, strain YCK3, stronger effect = lower value 0.0976 | locus YER133W, strain GLC7, stronger effect = lower value 0.11 | locus YFL009W, strain cdc4, stronger effect = lower value 0.11 | locus YFL029C, strain CAK1, stronger effect = lower value 0.0958 | locus YFR003C, strain YPI1, stronger effect = lower value 0.0998 | locus YFR019W, strain FAB1, stronger effect = lower value 0.109 | locus YFR028C, strain CDC14, stronger effect = lower value 0.101 | locus YGR040W, strain KSS1, stronger effect = lower value 0.121 | locus YGR052W, strain FMP48, stronger effect = lower value 0.114 | locus YGR092W, strain DBF2, stronger effect = lower value 0.0994 | [2] 0.106 | locus YHR079C, strain IRE1, stronger effect = lower value 0.111 | locus YHR082C, strain KSP1, stronger effect = lower value 0.121 | locus YHR205W, strain SCH9, stronger effect = lower value 0.00427 | locus YIL147C, strain SLN1, stronger effect = lower value 0.104 | [3] 0.104 | locus YJL128C, strain PBS2, stronger effect = lower value 0.103 | locus YJL157C, strain FAR1, stronger effect = lower value 0.101 | locus YJR016C, strain ILV3, stronger effect = lower value 0.118 | locus YJR066W, strain TOR1 (second series), stronger effect = lower value 0.0988 | locus YJR066W, strain TOR1, stronger effect = lower value 0.108 | locus YKL048C, strain ELM1, stronger effect = lower value 0.119 | locus YKL067W, strain YNK1, stronger effect = lower value 0.144 | locus YKL101W, strain HSL1, stronger effect = lower value 0.0952 | locus YKL193C, strain SDS22, stronger effect = lower value 0.093 | locus YKL203C, strain TOR2, stronger effect = lower value 0.1 | locus YLR113W, strain HOG1, stronger effect = lower value 0.14 | locus YLR133W, strain CKI1, stronger effect = lower value 0.107 | locus YLR403W, strain SFP1, stronger effect = lower value 0.00206 | locus YML070W, strain DAK1, stronger effect = lower value 0.1 | locus YMR001C, strain CDC5, stronger effect = lower value 0.15 | locus YMR205C, strain PFK2 (second series), stronger effect = lower value 0.0849 | locus YMR277W, strain FCP1, stronger effect = lower value 0.262 | locus YNL006W, strain LST8, stronger effect = lower value 0.12 | locus YNL020C, strain ARK1, stronger effect = lower value 0.107 | locus YNL161W, strain CBK1, stronger effect = lower value 0.429 | locus YNL183C, strain NPR1, stronger effect = lower value 0.105 | locus YNL207W, strain RIO2, stronger effect = lower value 0.179 | locus YNL222W, strain SSU72, stronger effect = lower value 0.504 | locus YNL307C, strain MCK1 (second series), stronger effect = lower value 0.107 | locus YOL078W, strain AVO1, stronger effect = lower value 0.0851 | locus YOL136C, strain PFK27, stronger effect = lower value 0.111 | [4] 0.0975 | locus YOR119C, strain RIO1, stronger effect = lower value 0.114 | locus YOR231W, strain MKK1, stronger effect = lower value 0.104 | locus YOR329C, strain SCD5, stronger effect = lower value 0.299 | locus YPL031C, strain PHO85, stronger effect = lower value 0.0965 | locus YPL153C, strain RAD53, stronger effect = lower value 0.0988 | locus YPL204W, strain HRR25, stronger effect = lower value 0.11 | locus YPL209C, strain IPL1, stronger effect = lower value 0.0986 | locus YPL256C, strain CLN2, stronger effect = lower value 0.121 | locus YPR025C, strain CCL1, stronger effect = lower value 0.124 | locus YPR106W, strain ISR1, stronger effect = lower value 0.199 | locus YPR111W, strain DBF20, stronger effect = lower value 0.463 | strain NNK1, stronger effect = lower value 0.106 | strain TSCII, stronger effect = lower value 0.48

Nc1nc2[nH]c(=O)c(=O)[nH]c2c(=O)[nH]1
inactive: locus YAL013W, strain DEP1, stronger effect = lower value 1.01 | locus YBR021W, strain FUR4, stronger effect = lower value 0.971 | locus YBR229C, strain ROT2, stronger effect = lower value 0.998 | locus YCL029C, strain bik1, stronger effect = lower value 1.03 | locus YDL035C, strain GPR1, stronger effect = lower value 1.01 | locus YDL074C, strain BRE1, stronger effect = lower value 1.01 | [1] 1 | locus YDL134C, strain PPH21, stronger effect = lower value 1.02 | locus YDL185W, strain tfp1, stronger effect = lower value 1.01 | locus YDL192W, strain arf1, stronger effect = lower value 0.995 | locus YDR101C, strain arx1, stronger effect = lower value 0.987 | locus YDR162C, strain NBP2, stronger effect = lower value 1.05 | locus YDR318W, strain mcm21, stronger effect = lower value 1.01 | locus YDR388W, stronger effect = lower value 1.01 | locus YDR502C, strain sam2, stronger effect = lower value 1.01 | locus YEL061C, strain CIN8, stronger effect = lower value 1.01 | locus YER110C, stronger effect = lower value 1.01 | locus YER155C, strain BEM2, stronger effect = lower value 1.01 | locus YER167W, strain BCK2, stronger effect = lower value 1.01 | locus YGL078C, strain dbp3, stronger effect = lower value 1.01 | locus YGL086W, strain mad1, stronger effect = lower value 0.978 | locus YGL248W, strain PDE1, stronger effect = lower value 1.01 | locus YGR078C, strain PAC10, stronger effect = lower value 1.01 | locus YGR135W, strain pre9, stronger effect = lower value 1.03 | locus YGR252W, strain gcn5, stronger effect = lower value 1.01 | [2] 1.01 | locus YHR079C, strain IRE1 (second series), stronger effect = lower value 1 | locus YHR094C, strain hxt1, stronger effect = lower value 1.01 | locus YHR129C, strain ARP1, stronger effect = lower value 1.01 | locus YHR200W, strain rpn10, stronger effect = lower value 0.992 | locus YIL066C, strain RNR3, stronger effect = lower value 1.02 | locus YIL073C, strain SPO22, stronger effect = lower value 1.04 | locus YIL125W, strain kgd1, stronger effect = lower value 1.01 | locus YIR030C, strain dcg1, stronger effect = lower value 1.01 | [3] 1.02 | locus YJL134W, strain LCB3, stronger effect = lower value 1.02 | locus YJL168C, strain set2, stronger effect = lower value 1 | locus YJL187C, strain SWE1 (second series), stronger effect = lower value 1.01 | locus YJR043C, strain POL32, stronger effect = lower value 0.996 | locus YKL009W, strain mrt4, stronger effect = lower value 0.998 | locus YKL068W, stronger effect = lower value 1.01 | locus YKL085W, strain MDH1 (second series), stronger effect = lower value 1.02 | locus YKL085W, strain MDH1, stronger effect = lower value 1.02 | locus YKL190W, strain CNB1, stronger effect = lower value 1.01 | locus YKR001C, strain vps1, stronger effect = lower value 1 | locus YLR039C, strain RIC1, stronger effect = lower value 1.03 | locus YLR058C, strain SHM2, stronger effect = lower value 1.01 | locus YLR102C, strain apc9, stronger effect = lower value 1.01 | locus YLR262C, strain YPT6, stronger effect = lower value 1.08 | locus YLR268W, strain sec22, stronger effect = lower value 1.02 | locus YLR330W, strain CHS5, stronger effect = lower value 1.01 | locus YLR342W, strain FKS1 (second series), stronger effect = lower value 0.973 | locus YLR371W, strain rom2, stronger effect = lower value 1.02 | locus YLR418C, strain cdc73, stronger effect = lower value 0.971 | locus YML016C, strain PPZ1, stronger effect = lower value 0.996 | locus YML032C, strain rad52, stronger effect = lower value 1.02 | locus YML124C, strain tub3, stronger effect = lower value 1.01 | locus YMR078C, strain ctf18, stronger effect = lower value 1 | locus YMR223W, strain ubp8, stronger effect = lower value 1.01 | locus YMR263W, strain SAP30, stronger effect = lower value 1.01 | locus YMR307W, strain GAS1, stronger effect = lower value 1.02 | locus YNL067W, strain RPL9B, stronger effect = lower value 1.02 | locus YNL128W, strain TEP1, stronger effect = lower value 1.05 | locus YNL153C, strain GIM3, stronger effect = lower value 1.01 | locus YNL233W, strain BNI4, stronger effect = lower value 1.03 | locus YNL250W, strain rad50, stronger effect = lower value 1.02 | locus YNL271C, strain bni1, stronger effect = lower value 1.01 | locus YNL298W, strain CLA4, stronger effect = lower value 1 | locus YNL307C, strain MCK1, stronger effect = lower value 1 | locus YNR052C, strain pop2, stronger effect = lower value 1.02 | locus YOL006C, strain TOP1, stronger effect = lower value 1.01 | locus YOL012C, strain htz1 1.04 | locus YOL147C, strain pex11, stronger effect = lower value 1 | [4] 1 | locus YOR069W, strain VPS5, stronger effect = lower value 1.01 | locus YOR136W, strain idh2, stronger effect = lower value 1.01 | locus YOR144C, strain elg1, stronger effect = lower value 1 | locus YOR184W, strain ser1, stronger effect = lower value 0.996 | locus YOR316C, strain cot1, stronger effect = lower value 1.01 | locus YPR119W, strain clb2, stronger effect = lower value 1.02 | locus YPR141C, strain kar3, stronger effect = lower value 1.01 | locus YPR163C, strain tif3, stronger effect = lower value 1.02 | locus YPR167C, strain met16, stronger effect = lower value 1.04 | strain wtn01, stronger effect = lower value 1
